Data published in PubChem BioAssay (NCI).
The panel holds about 83,000 compounds, 20% with a hit somewhere; the sample as a whole holds those more often.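 Treatment: one concentration, 48 hours, 96-well format. Scoring: percent growth, with anything below 10 considered active.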 Active and inactive are the calls of the source.

Assays:
Assay in all cases: NCI-60 one-dose screen, 48 h (100 = growth as untreated, 0 = no growth, -100 = all killed)
Settings in all cases: 10 µM unless noted
RPMI-8226 leukemia = tested on: RPMI-8226 leukemia
OVCAR-8 ovarian = tested on: OVCAR-8 ovarian
OVCAR-5 ovarian = tested on: OVCAR-5 ovarian
OVCAR-4 ovarian = tested on: OVCAR-4 ovarian
SK-OV-3 ovarian = tested on: SK-OV-3 ovarian
IGROV1 ovarian = tested on: IGROV1 ovarian
OVCAR-3 ovarian = tested on: OVCAR-3 ovarian
HS 578T breast = tested on: HS 578T breast
NCI/ADR-RES ovarian = tested on: NCI/ADR-RES ovarian
T-47D breast = tested on: T-47D breast
BT-549 breast = tested on: BT-549 breast
MDA-MB-435 melanoma = tested on: MDA-MB-435 melanoma
SW-620 colon = tested on: SW-620 colon
MCF7 breast = tested on: MCF7 breast
HCT-116 colon = tested on: HCT-116 colon
HCC-2998 colon = tested on: HCC-2998 colon
KM12 colon = tested on: KM12 colon

Measured: growth

Cc1cc(Cl)cc(CN(Cc2ccccc2)Cc2c(O)ccc3ccccc23)c1O
inactive: RPMI-8226 leukemia 87.4% | OVCAR-8 ovarian 98.5% | OVCAR-5 ovarian 116% | OVCAR-4 ovarian 105% | SK-OV-3 ovarian 97.2% | IGROV1 ovarian 94.7% | OVCAR-3 ovarian 91.7% | HS 578T breast 102% | NCI/ADR-RES ovarian 96.5% | T-47D breast 89.5% | BT-549 breast 99% | MDA-MB-435 melanoma 112% | SW-620 colon 105% | MCF7 breast 85% | HCT-116 colon 111% | HCC-2998 colon 91.5% | KM12 colon 99.9%

COc1ccc2nc3c(n2c1)C(=O)C(=O)c1ccccc1-3
inactive: SK-OV-3 ovarian 24.8% | T-47D breast 21.4% | KM12 colon 23.1%
active: RPMI-8226 leukemia -0.676% | OVCAR-8 ovarian 9.51% | OVCAR-5 ovarian -79.9% | OVCAR-4 ovarian -81.3% | IGROV1 ovarian 0.7% | OVCAR-3 ovarian -22.8% | HS 578T breast -6.35% | NCI/ADR-RES ovarian -7.37% | BT-549 breast -72.3% | MDA-MB-435 melanoma -91.8% | SW-620 colon -61.8% | MCF7 breast -53.1% | HCT-116 colon -2.17% | HCC-2998 colon -13.5%

COc1ccccc1Nc1nnc(-c2ccc(Cl)cc2)o1
active: OVCAR-3 ovarian 8.06% | MDA-MB-435 melanoma -5.9%
inactive: RPMI-8226 leukemia 29.2% | OVCAR-8 ovarian 60.1% | OVCAR-5 ovarian 86.5% | OVCAR-4 ovarian 68.3% | SK-OV-3 ovarian 47.7% | IGROV1 ovarian 52.8% | HS 578T breast 64.5% | NCI/ADR-RES ovarian 20.8% | T-47D breast 32.4% | BT-549 breast 56.9% | SW-620 colon 20.9% | MCF7 breast 17.1% | HCT-116 colon 34.1% | HCC-2998 colon 82% | KM12 colon 23.9%

C=C1C(=O)O[C@H]2[C@H]1CC/C(COC(=O)c1cc3ccccc3o1)=C\CC[C@@]1(C)O[C@@H]21
inactive: SK-OV-3 ovarian 97.2% | NCI/ADR-RES ovarian 14.2% | HCC-2998 colon 61.6% | KM12 colon 26.7%
active: RPMI-8226 leukemia -23.7% | OVCAR-8 ovarian -12.6% | OVCAR-5 ovarian -18.8% | OVCAR-4 ovarian -10.5% | IGROV1 ovarian -40.1% | OVCAR-3 ovarian -87.4% | HS 578T breast -4.65% | T-47D breast -48% | BT-549 breast -32.5% | MDA-MB-435 melanoma -35.1% | SW-620 colon -58.2% | MCF7 breast -31.8% | HCT-116 colon -84.1%

O=C1Nc2ccc(Cl)cc2/C1=N/c1nc(-c2ccc(Cl)cc2)cs1
active: RPMI-8226 leukemia -2.3% | OVCAR-8 ovarian 3.67% | SK-OV-3 ovarian 1.76% | OVCAR-3 ovarian -13.6% | T-47D breast -3.94% | MDA-MB-435 melanoma -82.3% | MCF7 breast 5.81% | HCT-116 colon 3.16% | HCC-2998 colon 9.52% | KM12 colon 1.73%
inactive: OVCAR-5 ovarian 26.2% | OVCAR-4 ovarian 34.9% | IGROV1 ovarian 16.6% | HS 578T breast 13.7% | NCI/ADR-RES ovarian 57.7% | BT-549 breast 17.4% | SW-620 colon 12.9%

CN1CCN(CC#CCOC(=O)CNC(=O)[C@]23CCC(C)(C)C[C@H]2C2=CC[C@@H]4[C@@]5(C)CC[C@H](O)C(C)(C)[C@@H]5CC[C@@]4(C)[C@]2(C)CC3)CC1
inactive: RPMI-8226 leukemia 76.8% | OVCAR-8 ovarian 81.3% | OVCAR-5 ovarian 101% | OVCAR-4 ovarian 105% | SK-OV-3 ovarian 86.2% | IGROV1 ovarian 90.4% | OVCAR-3 ovarian 94.6% | HS 578T breast 95.5% | NCI/ADR-RES ovarian 87.6% | T-47D breast 75.5% | BT-549 breast 88.9% | MDA-MB-435 melanoma 101% | SW-620 colon 86.8% | MCF7 breast 72% | HCT-116 colon 76.2% | HCC-2998 colon 106% | KM12 colon 94.5%

C=C(C)[C@@H]1CC[C@]2(C(=O)O)CC[C@]3(C)[C@H](CC[C@@H]4[C@@]5(C)C[C@@H](CC#Cc6ccccc6C)C(=O)C(C)(C)[C@@H]5CC[C@]43C)[C@@H]12
inactive: RPMI-8226 leukemia 14.6% | OVCAR-8 ovarian 24.3% | OVCAR-5 ovarian 61% | OVCAR-4 ovarian 31.4% | SK-OV-3 ovarian 34.2% | IGROV1 ovarian 62% | OVCAR-3 ovarian 18.3% | HS 578T breast 45% | NCI/ADR-RES ovarian 48% | T-47D breast 20.7% | BT-549 breast 43.4% | MDA-MB-435 melanoma 55.5% | SW-620 colon 25.7% | MCF7 breast 15.3% | HCT-116 colon 12.5% | HCC-2998 colon 31.7% | KM12 colon 20.3%

NC(N)=NC(N)=Nc1cc2ccccc2c2ccccc12
inactive: OVCAR-8 ovarian 45% | OVCAR-5 ovarian 57.3% | OVCAR-4 ovarian 45.8% | SK-OV-3 ovarian 59.8% | IGROV1 ovarian 17.2% | OVCAR-3 ovarian 63.2% | HS 578T breast 46.5% | NCI/ADR-RES ovarian 80.4% | T-47D breast 30.2% | BT-549 breast 36.1% | MDA-MB-435 melanoma 68.9% | SW-620 colon 22.9% | HCC-2998 colon 26.2% | KM12 colon 47%
active: RPMI-8226 leukemia -15.4% | MCF7 breast 2.2% | HCT-116 colon -44.5%

CCCCc1ccc(N=Nc2ccc(OCC[N+](C)(C)C)cc2)cc1
inactive: RPMI-8226 leukemia 17.8% | OVCAR-8 ovarian 26.8% | OVCAR-5 ovarian 76.2% | OVCAR-4 ovarian 71.8% | SK-OV-3 ovarian 74.8% | IGROV1 ovarian 19.2% | OVCAR-3 ovarian 30.2% | HS 578T breast 72.3% | NCI/ADR-RES ovarian 104% | T-47D breast 88.7% | BT-549 breast 56.4% | MDA-MB-435 melanoma 88.6% | SW-620 colon 49.6% | MCF7 breast 85.1% | HCT-116 colon 48.7% | HCC-2998 colon 25.6% | KM12 colon 29.9%

COc1cc2cc(c1Cl)N(C)C(=O)C[C@H](OC(=O)[C@H](C)N(C)C(=O)CCS)C[C@]1(C)O[C@H]1[C@H](C)[C@@H]1C[C@@](O)(NC(=O)O1)[C@H](OC)/C=C/C=C(\C)C2
inactive: RPMI-8226 leukemia 24.4% | OVCAR-8 ovarian 13.7% | OVCAR-5 ovarian 44% | OVCAR-4 ovarian 28.8% | SK-OV-3 ovarian 18.7% | IGROV1 ovarian 18.5% | HS 578T breast 20.9% | NCI/ADR-RES ovarian 10.5% | T-47D breast 61.2% | BT-549 breast 21.9% | SW-620 colon 18.5% | MCF7 breast 11.4% | KM12 colon 16.1%
active: OVCAR-3 ovarian -4.97% | MDA-MB-435 melanoma -16.4% | HCT-116 colon 2.39% | HCC-2998 colon 8.58%

CCOCc1cc(C(C)(C)C)ccc1O
inactive: RPMI-8226 leukemia 106% | OVCAR-8 ovarian 95.4% | OVCAR-5 ovarian 105% | OVCAR-4 ovarian 103% | SK-OV-3 ovarian 97.8% | IGROV1 ovarian 107% | OVCAR-3 ovarian 115% | HS 578T breast 99.2% | NCI/ADR-RES ovarian 103% | T-47D breast 98.6% | BT-549 breast 104% | MDA-MB-435 melanoma 102% | SW-620 colon 93.4% | MCF7 breast 97.6% | HCT-116 colon 91.2% | HCC-2998 colon 104% | KM12 colon 106%

COc1ccc(NC(=O)Nc2ccc(Nc3nc(C)cc(Nc4ccc(C)cc4)n3)cc2)cc1
active: RPMI-8226 leukemia -45.9% | OVCAR-8 ovarian -56.6% | OVCAR-5 ovarian -85.7% | OVCAR-4 ovarian -87.1% | IGROV1 ovarian -70.5% | OVCAR-3 ovarian -95.5% | HS 578T breast -21.6% | NCI/ADR-RES ovarian -56.3% | T-47D breast -60.1% | BT-549 breast 3.93% | MDA-MB-435 melanoma -97.5% | SW-620 colon -62% | MCF7 breast -63.8% | HCT-116 colon -91.6% | HCC-2998 colon -74.6% | KM12 colon -88.1%
inactive: SK-OV-3 ovarian 69%

O=[N+]([O-])c1ccc(Oc2ccc(-c3ccccc3)cc2)cc1
inactive: RPMI-8226 leukemia 75.2% | OVCAR-8 ovarian 92.1% | OVCAR-5 ovarian 99.2% | OVCAR-4 ovarian 69.6% | SK-OV-3 ovarian 92.6% | IGROV1 ovarian 85.3% | OVCAR-3 ovarian 99.3% | HS 578T breast 93.2% | NCI/ADR-RES ovarian 91.8% | T-47D breast 60.6% | BT-549 breast 79.6% | MDA-MB-435 melanoma 101% | SW-620 colon 99% | MCF7 breast 84.4% | HCT-116 colon 73.4% | HCC-2998 colon 92.2% | KM12 colon 89.5%

CC(C)(C)c1nn(-c2ccccc2)c2c1COCN2Cc1ccc(Cl)cc1
inactive: RPMI-8226 leukemia 10.9% | OVCAR-8 ovarian 107% | OVCAR-5 ovarian 90% | OVCAR-4 ovarian 77.2% | SK-OV-3 ovarian 92.6% | IGROV1 ovarian 117% | OVCAR-3 ovarian 104% | HS 578T breast 86.2% | NCI/ADR-RES ovarian 94.8% | T-47D breast 73.6% | BT-549 breast 122% | MDA-MB-435 melanoma 100% | SW-620 colon 82.9% | MCF7 breast 80.1% | HCT-116 colon 62.8% | HCC-2998 colon 51.9% | KM12 colon 86.4%

C#CCN1C(=O)c2ccccc2N(CC#C)C12CCN(Cc1cn(CC(=O)Nc3ccccc3C(N)=O)nn1)CC2
inactive: RPMI-8226 leukemia 82.2% | OVCAR-8 ovarian 100% | OVCAR-5 ovarian 89.2% | OVCAR-4 ovarian 89% | SK-OV-3 ovarian 106% | IGROV1 ovarian 82.4% | OVCAR-3 ovarian 84.4% | HS 578T breast 91.8% | NCI/ADR-RES ovarian 80.5% | T-47D breast 77% | BT-549 breast 72.4% | SW-620 colon 94% | MCF7 breast 83.8% | HCT-116 colon 74.4% | HCC-2998 colon 100% | KM12 colon 88.8%

COc1ccc2c(c1)/C(=C1\S/C(=N/c3nnc(C)s3)NC1=O)C(=O)N2Cc1ccc(Cl)cc1
inactive: RPMI-8226 leukemia 40.3% | OVCAR-8 ovarian 52.2% | OVCAR-5 ovarian 90.5% | OVCAR-4 ovarian 44.7% | SK-OV-3 ovarian 70% | IGROV1 ovarian 41.9% | OVCAR-3 ovarian 42.2% | HS 578T breast 55.1% | NCI/ADR-RES ovarian 32% | T-47D breast 42% | BT-549 breast 54.6% | SW-620 colon 49.3% | MCF7 breast 45.8% | HCT-116 colon 31.7% | HCC-2998 colon 34.2% | KM12 colon 28.6%

O=C(Nc1ccc2ncnc(Nc3ccc(F)c(Cl)c3)c2c1)c1ccccc1
active: OVCAR-4 ovarian -39.8%
inactive: RPMI-8226 leukemia 66.9% | OVCAR-8 ovarian 79.1% | OVCAR-5 ovarian 83.9% | SK-OV-3 ovarian 45.1% | IGROV1 ovarian 28.5% | OVCAR-3 ovarian 32.5% | HS 578T breast 82.8% | NCI/ADR-RES ovarian 65.9% | T-47D breast 45.3% | BT-549 breast 74.2% | MDA-MB-435 melanoma 80.4% | SW-620 colon 88% | MCF7 breast 47.2% | HCT-116 colon 47.2% | HCC-2998 colon 98.7% | KM12 colon 79.6%
